INHIBITION data for 107 compounds are collected here from ChEMBL document CHEMBL4513216, “Probing the Open Global Health Chemical Diversity Library for Multistage-Active Starting Points for Next-Generation Antimalarials” (ACS Infect Dis, 2020).

In all, about 69,000 compounds went through this assay and about 8,600 (12%) showed an effect of 50% or more. This is one part of a sample in which strong results are shown more often than they occur.

This experiment has as its system Plasmodium berghei. The experiment is described as follows: Screen against P. berghei liver stage (PbLuc), transformed with Luciferase, at 10uM. The class given is functional, HepG2. As to conditions: tested at 10 uM.
On to `CC(C)n1cnnc1CN1CCC2(CCCN(C3CCCCC3)C2=O)C1` (configuration not stated), for which the INHIBITION is recorded as -64.1%.
Take `CSCCC(C)(O)CNS(=O)(=O)Cc1cccc(C)c1` (configuration not stated): the INHIBITION came to 17%.
With `Cc1noc(C2CCCN(Cn3cc(Cl)cn3)C2)n1` (configuration not stated), the INHIBITION was -9.39%.
For `CCN(CC1COc2ccccc2O1)C(=O)CCn1cncn1` (configuration not stated) the value was -4.4%; for `CCS(=O)(=O)CCNC(=O)c1ccc(-c2ccc(C)cc2)cc1F`, 8.47%; for `CCCNc1nnc(S(=O)(=O)CCOCC)s1`, 5.05%.
Turning to `CCCS(=O)(=O)N1CCC2(CN(c3ccccc3)C(=O)CN2C)C1` (configuration not stated), the INHIBITION amounted to 41.2%.
For `O=C(c1cccs1)N1CCc2c(nc(N3CCCCC3)[nH]c2=O)C1`, the INHIBITION worked out at 37.6%.
Consider `Cc1nnc(NC(=O)NCc2ccoc2)s1`, for which the INHIBITION came to -19.9%.
For `Cc1nc2cc(=O)[nH]n2c(C)c1CC(=O)NCc1ccoc1` the value was 15.465%; for `O=C(c1ccco1)N1CCCC2(CN(Cc3cccs3)CCO2)C1` (configuration not stated), 2.02%.
For `CCC(CN1CCCC1)NC(=O)Cc1c(C)[nH]c2c(C)cc(C)cc12` (configuration not stated) the value was 41.2%; for `Cc1nn(C)c(C)c1CNCc1cccnc1N1CCOCC1`, 22.5%; for `CCn1cc2c(n1)CN(Cc1sccc1C)CC2COCC1CC1` (configuration not stated), 52%.
For `CCOCCN1CCN(c2ncccc2C#N)CC1CC` (configuration not stated) the value was 4.03%; for `CS(=O)(=O)c1ccc(NC(=O)N2C[C@H](O)[C@@H](N3CCOCC3)C2)cc1`, 67.5%; for `O=c1c2c[nH]c(N3CCOCC3)nc-2cn1C1CCS(=O)(=O)C1` (configuration not stated), 24%.
In the case of `CC(C)NC(=O)C1CCN(c2nc3nc[nH]c(=O)c3s2)CC1`, the INHIBITION is given as 4.35%.
As for `CC(C)c1csc(C2CCCN(C(=O)c3ccc(=O)n(C)n3)C2)n1` (configuration not stated), the figure is -7.48%; as for `CS(=O)(=O)NC[C@]12COC[C@H]1CN(CCc1ccccc1)C2`, 65.1%; as for `Cc1cccc(CN2C(=O)C[C@@H]3[C@@H]2CCN3Cc2ccsc2)n1`, 46.9%.
For `CC(C)c1nc2c(n1C)CCN(CC(=O)Nc1nncs1)C2` the value was -12.2%; for `O=C1CCc2cc(S(=O)(=O)NC(=O)c3ccc4c(c3)OCO4)ccc2N1`, 39.4%.
For `CN(C)CCOCc1nnc2n1CCN(Cc1ccoc1)CC2` the value was 0.618%; for `COCCNC(=O)[C@H]1CN(c2nnc(C)s2)C[C@H]2OCC[C@@H]12`, 52.9%.
Take `Cc1cc(=O)n(CCNS(=O)(=O)c2ccccc2)cn1`: the INHIBITION turned out to be 31.3%.
As for `O=C(CCc1nnc2ccccn2c1=O)NCc1cccnc1`, the figure is 37.3%; as for `O=C(c1ccc(-n2cnnc2)nc1)N1CCCC(O)(CO)CC1` (configuration not stated), 8.38%.
Take `O=C(NC1CCC1)c1cccc(S(=O)(=O)NCc2nc(C3CC3)no2)c1`: the INHIBITION is -9.2%.
For `c1ccc(Oc2cccc(OC34CCCN(CC3)C4)c2)cc1` (configuration not stated) the value was 65.7%.
As for `CC(=O)N[C@@H]1CN(C(=O)c2cccc(C(F)(F)F)c2)C[C@H]1O`, the figure is -4.1%; as for `CCCN(CCC)C(=O)CN(C)C1CCc2ccccc21` (configuration not stated), 15.55%; as for `NC1CCC(n2cc(C(=O)NC3COc4ccccc43)nn2)CC1` (configuration not stated), -28%.
For `O=C(Cc1ccsc1)N1C[C@@H]2C[C@@H](c3nnc(C4CC4)o3)O[C@@H]2C1` the value was 61.8%; for `CC[C@@H](CO)Nc1nccc(-c2cnc3sc(C)cn3c2=O)n1`, 11.5%.
Consider `CN(C)c1ncccc1CNC(=O)NCCN(C)C1CCCC1`, for which the INHIBITION came out at 28.8%.
For `CC(C)NC(=O)N1CCC2(CC1)COc1ccccc1S(=O)(=O)N(C)C2` the value was 4.57%.
For the compound `CSc1nccc(N2CCC(NCc3ccc4c(c3)OCO4)CC2)n1`, the INHIBITION amounted to 57.4%.
Take `CC(C)c1nn(C)c(N(C)C)c1CNCc1cccc2cccnc12`: the INHIBITION is reported as 19.283%.
For `Cc1cc(CN2CCC3(CC2)CC(Nc2ncccn2)CO3)nn1C` (configuration not stated) the value was -0.813%; for `COc1cccc(CN2C[C@@H]3COC[C@]3(COCc3ccccn3)C2)c1`, 53.2%; for `CC(C)(C)c1cnc(CN2CCC(NC(=O)NC3CCCCC3)CC2)o1`, 60.8%.
As for `Nc1c(C(=O)C2CCCN(C(=O)C3CC3)C2)cnn1-c1ccc(F)cc1` (configuration not stated), the figure is 38.9%.
For `O=c1[nH]c(-c2ccccc2)nc2c1CCN(S(=O)(=O)N1CCCC1)C2` the value was 9%; for `CCc1c(C(=O)N2CCNC(=O)C2)cnn1C(C)(C)C`, 3.73%.
With `CS(=O)(=O)N1CCN(c2cnnc(N3CCCC3)c2)CC1`, the INHIBITION stood at -11.4%.
As for `CC(C)CN1C[C@H]2CCN(C(=O)c3ccccn3)CC[C@H]2S1(=O)=O`, the figure is -19.6%; as for `CN1CCC2(CCN(CC3CCOCC3)CC2)C1=O`, 26.5%; as for `CCc1[nH]c2c(CNc3nccc(N)n3)cc(F)cc2c1C`, 55.4%.
Consider `O=C(C1CCC1)N1CCN(C(=O)c2cnccn2)[C@H]2CS(=O)(=O)C[C@H]21`, for which the INHIBITION stood at 23.5%.
For `CCN1CCC(N2CCN(c3cc(-c4nc(C)no4)ccn3)CC2)CC1` the value was 33.8%; for `CN1Cc2c(C(=O)NC3CCCCC3)ncn2-c2ccccc2S1(=O)=O`, 43.4%; for `CCn1cc(-c2cc(C(F)F)n3nc(CC(=O)O)nc3n2)cn1`, 53%.
For `CN(C)CC1CSCCCN1C(=O)c1ccc(-n2cccc2)cc1` (configuration not stated), the INHIBITION stood at 35.8%.
As for `CN(CCCNC(=O)C1CCc2cn[nH]c2C1)c1ccccc1` (configuration not stated), the figure is 24.3%; as for `CS(=O)(=O)NCC1(O)CCCN(C(=O)CCn2cc(Cl)cn2)CC1` (configuration not stated), -28.7%.
For the compound `Cn1ncnc1NS(=O)(=O)c1ccc(F)cc1`, the INHIBITION is reported as -3.59%.
For `CCCc1nc(C)c(C(=O)NCCN2CCOCC2)s1` the value was -65.3%; for `CCSCc1cccc(NC2CCN(C)C2=O)c1` (configuration not stated), 52.5%.
For `CC(C)NC(=O)N1CC[C@@H](N(C)C)[C@@H]1Cc1ccccc1` the value was 0.804%.
On to `CC(=O)NCCC(=O)Nc1sccc1C(=O)C(C)(C)C`, for which the INHIBITION came to 48.9%.
For `CN1CCC(Oc2ccc(NC(=O)c3ccccc3)cc2)CC1` the value was 21.7%; for `Cn1ccnc1CN(Cc1ccccn1)Cc1ccccc1Cl`, 79.6%; for `Cc1ncccc1C(=O)NCC(C)Oc1ccc(F)cc1` (configuration not stated), 10.1%.
For `Cc1nnsc1C(=O)N1CC(c2nc3ccccc3[nH]2)C1`, the INHIBITION is listed as 49.4%.
`O=C(c1cccn1Cc1cccs1)N1CCC(C(=O)N2CCCC2)CC1`: the INHIBITION is listed as 11.6%.
As to `CC(C)(C)CN1CCCC2(CCN(C(=O)c3cn[nH]c3)C2)C1` (configuration not stated), the INHIBITION turned out to be 68%.
For `C1CC(c2noc(C3CC3)n2)N(Cc2nc(C3CC3)no2)C1` (configuration not stated) the value was 2.3%; for `O=C(Cc1cccc(F)c1)NCCNCc1cccnc1`, 33.3%; for `CC(C)(C)c1cnc(CN2CCC(CO)CC2)o1`, 39.7%.
For `CN(Cc1ccc(Cl)c(F)c1)C(=O)CCc1ccncc1` the value was 56.5%; for `COc1ccccc1CN1C[C@@H]2CN(C(C)=O)CCO[C@@H]2C1`, 0.453%; for `O=C(NCCNc1cnccn1)N1CCCC(N2CCCC2)C1` (configuration not stated), 37.4%.
As for `Cc1n[nH]c(C2CN(C(=O)CCc3ccco3)CCO2)n1` (configuration not stated), the INHIBITION is -29.2%.
For `N#Cc1ccc(C(=O)N2CCn3cc(CN4CCCCC4)nc3C2)cc1` the value was 52%.
As for `CC(=O)N1CCC(C)(c2cc(C(=O)NCC3CC3)nc(C)n2)CC1`, the figure is 9.075%; as for `c1cc(CN2CCC(c3ccc4c(c3)OCO4)CC2)ccn1`, 12.515%.
As for `O=C(C[C@@H]1COC[C@H]2CN(C3CCC3)C[C@@H]12)NCc1cccnc1`, the figure is 27.5%.
Regarding `O=C(c1ccco1)N1Cc2cnn(CC3CC3)c2C(COCC2CC2)C1` (configuration not stated), the INHIBITION was determined as 50.4%.
For `CCCc1ccc(OC23CCCN(CC2)C3)c(OC)c1` (configuration not stated) the value was 14.9%; for `Cc1cc(CN(C)C(=O)c2ccc(Cl)c(N3CCCC3=O)c2)no1`, -11.4%.
As for `O=C(NC1CCS(=O)(=O)C1)c1cn(C2CC2)c(=O)c2ccccc12` (configuration not stated), the figure is 43.9%; as for `CC(C)n1nc2c(cc1=O)CN(CCOc1ccccc1C#N)CC2`, 12.7%; as for `O=C(CCc1ccccc1)C1CCCN(Cc2cncn2C2CC2)C1` (configuration not stated), 27.4%.
As for `CN(C)S(=O)(=O)N1CCN(c2ccnc(N3CCCC3)n2)CC1`, the figure is 5.14%; as for `CCO[C@H]1C[C@@H](O)C12CCN(C1Cc3ccccc3C1)CC2`, 50.3%.
Turning to `Cn1ccc(C(=O)N2CCN(c3ncccn3)CC2)cc1=O`, the INHIBITION is 31.3%.
As for `Cc1ccccc1CN1CCN(C(=O)c2cnc(C3CC3)[nH]c2=O)CC1`, the figure is 27.5%; as for `CN(Cc1ccc(F)cc1)C(=O)CN1CCCC(Cn2cncn2)C1` (configuration not stated), 11.6%.
For the compound `Cc1[nH]ccc1C(=O)Nc1cccc(CN2CCC(CO)CC2)c1`, the INHIBITION was 25.3%.
For `CN(CCCOc1ccccc1)Cc1nccn1C` the value was 20.5%; for `Cc1cn2c(n1)CCC(NC(=O)c1nc(C)ncc1Cl)C2` (configuration not stated), 30.3%; for `Cc1nc(C)n(C2CCCN(C(=O)CCOc3cccc(F)c3)C2)n1` (configuration not stated), 33.3%.
With `Cc1nc2cc(-c3nccn3C)nn2c(N2CCC(O)CC2)c1C`, the INHIBITION was 12.3%.
For `CC1CCN(C(=O)c2cn(-c3ccc(C(F)(F)F)cn3)nn2)CC1` the value was 2.55%.
Regarding `COc1ccc(CN(C)Cn2cc(C)n(-c3cc(C)on3)c2=O)cc1`, the INHIBITION is listed as 19.3%.
With `O=C1CCCN1CCCN1CCCC1Cn1cccn1` (configuration not stated), the INHIBITION is on record as 24.6%.
As to `COc1ccc(-c2csc3c2c(N)nc(=O)n3CC(N)=O)cc1`, the INHIBITION turned out to be 58.2%.
With `CCn1ncc(C(=O)NCc2ccc(C)c(OC)c2)c1C(F)(F)F`, the INHIBITION was 46.7%.
As for `Cn1nc(C(=O)NC2CCCCC2)cc1NC(=O)C1CC1`, the figure is 53.5%; as for `CN(C)CC(Nc1nc(N)nc2c1CCNCC2)c1ccccc1` (configuration not stated), 72.7%; as for `O=C(NCCCNC(=O)c1cccc(O)c1)Nc1ccc(Cl)cc1`, 45.5%.
For `Cc1nccn1C1CCCN(C(=O)c2cc(Cl)c3c(c2)OCO3)C1` (configuration not stated) the value was -15.5%.
As for `CCC1CCCCN1Cc1nc2c(cnn2C)c(=O)[nH]1` (configuration not stated), the figure is 25.1%; as for `CC(C)N1CCC(c2nccnc2Nc2cnccn2)CC1`, 23.9%.
Regarding `O=C(CN1CCC(OCC2CCCO2)CC1)NCC(F)(F)F` (configuration not stated), the INHIBITION is 1.2%.
`CNc1nc(CNC(=O)Nc2ccc(OC)cc2C)cs1`: the INHIBITION was found to be 21.5%.
